Results on 91 molecules are retold here after PubChem BioAssay AID463173 (ICCB-Longwood Screening Facility, Harvard Medical School, 2010).

Out of some 52,000 compounds screened, about 1,700 (3.3%) were called active. Shown is part of a subset that was picked to be rich in actives. Values without a mark were called inactive. Rule as the data show it: active = survival mostly below about 52% (no sharp cut-off); inactive = mostly above about 56%.

This experiment concerns Wild type. Description: S. aureus survival, RN4220 and DeltatarO strains – OD600, teichoic acid synthesis inhibitors, primary screen (AID 463173). The note with it: S. aureus RN4220 wild type/DeltatarO growth, OD600, 18 h, stronger effect = lower value, screened at 18.75 µg/mL (by protocol).
Take `CCOC(=O)c1c(-c2ccccc2)oc2ccc(NS(=O)(=O)c3ccc(C)cc3C)cc12`: the survival was 51%.
To `CC(C)CCNC(=O)c1ccc2c(c1)N(Cc1cccc(Cl)c1)C(=O)c1ccccc1S2` belongs 70%; to `Cc1cccc(OC(C)C(=O)N2CCC(c3nc4ccccc4o3)CC2)c1C` (stereo unspecified), 74%.
Take `CC(C)(C)C(=O)Nc1ccc(-c2nc3ccc(NC(=O)C(C)(C)C)cc3[nH]2)cc1`: the survival was 148%.
Under `CCOc1ccccc1C(=O)Nc1cc(-c2nc3cccnc3s2)ccc1C` stands 67%.
Under `CCOC(=O)c1ccc(N2C(=O)c3[nH]nc(-c4ccc(OC)cc4)c3C2c2ccc(C)cc2)cc1` (stereo unspecified) stands 89%; under `CSc1cccc(NC(=O)c2cccc(N3CCCS3(=O)=O)c2)c1`, 115%; under `CCOC(=O)c1[nH]c(C)c(CCC(=O)Nc2c(C)cc(C)cc2C)c1C`, 127%.
`Cc1ccc2c(c1)C(=O)C(=O)N2Cc1ccc(OCCC(C)C)cc1`: the survival is 79%.
To `Cc1ccc(NC(=O)C(CC(C)C)N2Cc3ccccc3C2=O)cc1F` (stereo unspecified) belongs -6% (active).
In the case of `Cc1ccc(C)c(NC(c2ccccc2)c2nnc(-c3ccccc3F)o2)c1` (stereo unspecified), the survival is 5% (active).
To `CCOc1ccc2nc(Cl)c(CN(Cc3ccco3)C(=O)N(C)C)cc2c1` belongs 109%.
Under `COc1ccc(CNC(=O)c2ccc3nc(CCc4ccccc4)oc3c2)cc1OC` stands 71%; under `CSc1cccc(NC(=O)N2CCN(c3cc(-c4noc(C)n4)ccc3C)CC2)c1`, 74%; under `O=C(CSc1ncc(CO)n1Cc1ccc(Cl)cc1)NCc1ccc(F)cc1`, 14% (active).
To `CCOC(=O)c1c(Nc2cccc(C(=O)OC)c2)nnc(-c2ccccc2)c1-c1ccccc1` belongs 19%.
`Cc1ccccc1CSCc1ccc(C(=O)NCCc2ccccc2)o1`: the survival is 77%.
Under `CCCNC(=O)Cn1nc(-c2ccc(F)cc2)c2cnc3ccc(F)cc3c21` stands 82%.
Turning to `Cc1nc2c(C(=O)NCc3ccccc3Cl)c[nH]n2c(=O)c1Cc1cccc(Cl)c1`, the survival is -15% (active).
Under `C=Cc1ccc(Cn2c(=O)n(CC3CCC(C(=O)NC(C)C)CC3)c(=O)c3sccc32)cc1` (stereo unspecified) stands 81%; under `Cc1cccc(CNC(=O)Cn2c(-c3cccs3)cc3ccccc32)c1`, 135%.
To `Cc1ccc(-c2nn(CC(=O)NC3CCCCC3)c3c2cnc2ccc(F)cc23)cc1C` belongs -3% (active); to `Cc1ccc(-c2nc(NC(=O)CSc3ccc4ccccc4n3)ns2)cc1`, 83%; to `Cc1cccc(NC(c2nnc(-c3ccccc3)o2)c2ccc(F)cc2Cl)c1C` (stereo unspecified), 55%.
Under `CCOC(=O)c1ccc(CN(Cc2ccccc2)S(=O)(=O)c2ccc(Cl)cc2)cc1` stands 0% (active); under `COc1ccc(N2CCN(C(c3ccccc3)c3nnc(-c4ccccc4Cl)o3)CC2)cc1` (stereo unspecified), 22%.
`CCCn1c2ccccc2c2cnn(CC(=O)NCCc3ccc(S(N)(=O)=O)cc3)c(=O)c21`: the survival was 134%.
For `N#Cc1c(/N=C/N2CCCCC2)sc2c1CCCC2`, the survival is 89%.
To `O=C1CC(c2ccc(Br)cc2)c2c(ccc3ccccc23)N1` (stereo unspecified) belongs 39%; to `Cc1ccc(-c2onc(C)c2C)cc1S(=O)(=O)Nc1ccc(Cl)cn1`, 89%; to `Cc1ccc(CNC(=O)c2c[nH]n3c(=O)c(Cc4ccc(Cl)cc4)c(C)nc23)cc1`, -14% (active).
To `COc1ccc(CNC(=O)c2cc3cc4ccc(C)cc4nc3o2)cc1` belongs 88%; to `O=C(CSc1ncc(CO)n1Cc1ccc(F)cc1)NCc1ccco1`, 134%; to `COc1cccc(C2C(C(=O)Nc3ccc(C)cc3C)=C(C)Nc3c(C(=O)Nc4cccc(C)c4)cnn32)c1OC` (stereo unspecified), 78%.
To `O=C(CCCSc1nc(-c2ccco2)cc(C(F)(F)F)n1)NCC1CCCO1` (stereo unspecified) belongs 108%; to `CCOc1ccccc1Nc1sc(C(=O)c2ccc(Cl)cc2)c(N)c1S(=O)(=O)c1ccccc1`, 19%; to `CC1=C(C(=O)Nc2ccccc2)C(c2ccc[nH]2)n2ncnc2N1` (stereo unspecified), -3% (active).
Consider `O=C(Nc1ccc(Cl)c(Cl)c1)N1CCC(c2ccccc2)C1` (stereo unspecified), for which the survival is 71%.
Under `CCCN1CCN(CCCNC(=O)c2cc3c(s2)-c2ccccc2OC3)CC1` stands 83%; under `CCOc1ccc(-c2nc(-c3ccccc3)c(-c3ccccc3)[nH]2)cc1OCC`, 163%.
To `CCOc1ccc(CNC(=O)CSc2c3c(nc4ccc(Cl)cc24)CCCC3)cc1` belongs 84%; to `O=C(c1ccco1)n1nc(-c2ccc(Cl)cc2)nc1NCc1ccc(F)cc1`, 70%.
To `COc1cc(OC)c(N(C)C(=O)CSc2c3c(nc4ccc(Cl)cc24)CCCC3)cc1Cl` belongs 2% (active); to `CC(C)c1ccc(NC(c2nnc(-c3ccccc3)o2)c2ccc(F)cc2Cl)cc1` (stereo unspecified), 69%.
For `CCCc1nn2c(=O)cc(COC(=O)c3ccc(NC(=O)COc4ccc(F)cc4)cc3)nc2s1`, the survival is 10% (active).
Under `CCCOc1ccc(OC(=O)c2sc3ncn(Cc4cccc(F)c4)c(=O)c3c2C)cc1` stands 56%; under `Cc1ccc(C)c(N2CCN(CCCNC(=O)Nc3ccc(Cl)cc3)CC2)c1`, -6% (active); under `CC(=O)N1c2ccccc2N(C)C(=O)C1(C)C`, 105%.
Under `Cc1ccc(-n2ncc3c(NCC(C)C)ncnc32)c(C)c1` stands 10% (active).
To `Cc1ccc(S(=O)(=O)NCC(c2ccco2)N2CCOCC2)cc1` (stereo unspecified) belongs 78%; to `Cc1nn(-c2ccccc2)c2sc(C(=O)Nc3ccc(Cl)cc3Cl)cc12`, 72%; to `CCOC(=O)N1CCc2c(sc(NCc3sccc3C)c2C(=O)Nc2cc(Cl)ccc2OC)C1`, 80%.
In the case of `Cc1ccc(Cn2nnc3sc4c(c3c2=O)CCC(C)C4)cc1` (stereo unspecified), the survival was 60%.
Consider `CCc1ccc(C2C(C(=O)Nc3ccc(Cl)cc3)=C(C)Nc3ncnn32)cc1` (stereo unspecified), for which the survival is 59%.
Regarding `COc1cccc(OCc2nnc(SCC(=O)O)o2)c1`, the survival was 98%.
On to `COc1ccccc1-c1nnc(SCC(=O)c2ccc(Cl)cc2)n1-c1ccccc1`, for which the survival is 0% (active).
On to `CCOc1ccc(-c2cc(NC(=O)Nc3ccccc3Cl)c(C(=O)OC)s2)cc1`, for which the survival was 50%.
To `COc1cc(OC)c(NC(c2nnc(-c3ccccc3)o2)c2ccc(F)cc2Cl)cc1Cl` (stereo unspecified) belongs 66%; to `N/C(=N\OC(=O)c1ccccc1)c1cccnc1`, 109%.
Under `COc1ccc(Cl)cc1NC(=O)Cn1nc(C(F)(F)F)c2c1CCC2` stands 84%; under `Cc1ccc(Cl)cc1Nc1nc2ccccc2c2nncn12`, 92%.
Consider `CCOC(=O)c1c(-c2ccc(C)cc2)csc1NC(=O)c1nc(SC(C)C)ncc1Cl`, for which the survival is 85%.
To `CCOc1ccc(NC(=O)c2cc3c(s2)-c2ccccc2OC3)cc1` belongs 100%.
To `O=C(Cn1ncc2c([nH]c3ccccc32)c1=O)NCc1cccc(Cl)c1` belongs -3% (active); to `O=C(c1cn(CCOc2ccc(Cl)cc2)c2ccccc12)C1CCCCC1`, 9% (active).
Regarding `Cc1ccc(C)c(N2CCN(S(=O)(=O)c3ccc4[nH]c5c(c4c3)CCCC5)CC2)c1`, the survival is -4% (active).
To `COc1ccc(OCC(=O)N2CCN(C(=O)c3cccc(OC)c3)CC2)cc1` belongs 88%; to `COc1cccc(-c2nn(C)c3sc(C(=O)N4CCN(c5cccc(C)c5)C(C)C4)cc23)c1` (stereo unspecified), 72%; to `O=C(CSc1ncc2c(n1)-c1ccccc1N(Cc1ccc(F)cc1)S2(=O)=O)NCc1ccccc1`, 76%.
As for `COc1ccc(C(C)C)cc1S(=O)(=O)N1CC(C)OC(C)C1` (stereo unspecified), the survival is 109%.
Turning to `COC(=O)c1ccc(Cn2nnc3sc4c(c3c2=O)CCCC4)cc1`, the survival was 77%.
To `COc1ccc2c(c1)c1c(c(=O)n(Cc3ccccc3)c(=O)n1CC(=O)Nc1ccccc1F)n2C` belongs 129%; to `CCc1nnc2c(N3CCN(c4cccc(C(F)(F)F)c4)CC3)nc3ccccc3n12`, 120%.
Under `CC(C)(C)NC(=O)c1ccc2nc(CCc3ccccc3)oc2c1` stands 65%.
Under `CCOC(=O)N1CCC2(CC1)OC(=O)C(C)=C2C(=O)NCc1cccc(OC)c1` stands 131%.
Turning to `Clc1ccc(-c2nc3ccccn3c2Nc2ccc3c(c2)OCCO3)s1`, the survival is 79%.
`CC(=O)Nc1ccc(NC(=O)CCS(=O)(=O)c2ccc3c(c2)CC(=O)N3C)cc1`: the survival is 66%.
`Cc1cc2oc(C(=O)Nc3ccc(S(=O)(=O)N4CCCCCC4)cc3)cc(=O)c2cc1C`: the survival was 80%.
For the molecule `Cc1csc2nc(COC(=O)c3cccc(NC(=O)COc4ccc(Cl)cc4)c3)cc(=O)n12`, the survival is 78%.
Take `O=C(CSCc1ccccc1Cl)NCc1ccc(Cl)c(Cl)c1`: the survival is 148%.
Regarding `COc1ccc(NC(=O)CSc2nc3ccccc3n2CC(=O)NCc2ccc(F)cc2)cc1`, the survival is -6% (active).
To `COc1cc(OC)c(NS(=O)(=O)c2c(C(=O)N3CCCCCC3)c(C)n(C)c2C)cc1Cl` belongs 54%.
To `COc1ccc(-c2nc3sc(CCNS(=O)(=O)c4c(C)cc(C)cc4C)c(C)n3n2)cc1` belongs -3% (active); to `CCCCOc1nnc(-c2ccc(OCC)cc2)c2ccccc12`, -1% (active).
As for `Cc1ccc(-c2nn(CCC(N)=O)c(=O)c3ccccc23)cc1`, the survival was 65%.
Under `COc1ccc(OC)c(NC(=O)N2c3ccccc3Sc3ccccc32)c1` stands 19%; under `COc1ccccc1OCCCCn1c(C2CC(=O)N(c3ccccc3Cl)C2)nc2ccccc21` (stereo unspecified), 85%.
To `CCc1cccc(NC(=O)CSc2nc3ccccc3nc2N2CCCCC2)c1` belongs -13% (active); to `O=C(CCc1nnc2n(Cc3ccccc3Cl)c(=O)c3ccccc3n12)Nc1ccc(F)c(F)c1`, 89%; to `COc1cccc(CNS(=O)(=O)c2ccc(-c3cc(C(F)(F)F)on3)s2)c1`, 87%.
Under `COc1cc(OC)c(NC2(c3ccccc3)C(=O)c3ccccc3C2=O)cc1Cl` stands 65%.
